Data from PubChem BioAssay AID686978 (National Center for Advancing Translational Sciences (NCATS), 2013).
“And” between values parts separate entries of the source, which are not always exact repeats. Equal entries are not always repeated. Hit rate of the full screen: of about 420,000 compounds, about 64,000 (15%) were called active. Roughly 27% stayed inconclusive and do not appear here. The call rests on the fitted dose curve; in most records, active means well fitted inhibition curve with a large enough effect; inconclusive means small, poorly fitted or top-dose-only effect; inactive means flat fitted curve, though single readings scatter. Not all results are given here.

experiment: qHTS for Inhibitors of human tyrosyl-DNA phosphodiesterase 1 (TDP1): qHTS in cells in absence of CPT; conditions: DT40 Tdp1-/- hTDP1 cells, no CPT, ATP luminescence, 48 h; activity change, negative = growth inhibition: at 46.2 µM (top of the series); further: nearly all actives have a fitted effect of over 55% in size
Summary of the method: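 DT40 Tdp1-/-;hTDP1 cells, no CPT (DMSO vehicle only), 400 cells/well; compounds pin-transferred; ≥48 hr, 37 °C; CellTiter-Glo 30 min RT dark, luminescence read.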
On the % scale 0 is the no-effect control and ±100 the full control effect; potency means the concentration at half of the fitted maximal effect.

Structure (SMILES)	activity change, negative = growth inhibition	Potency
CN(C)S(=O)(=O)c1ccc(C(=O)NCC(C)(C)N2CCOCC2)cc1	-1.91% (inactive)	
CCOC(=O)C1CCN(c2c(Nc3cc(C)cc(C)c3)c(=O)c2=O)CC1		16.4 µM (active)
C=CCNC(=S)NNc1ncnc2sc3c(c12)CC(C)(C)OC3		5.17 µM (active)
COc1ccc([N+](=O)[O-])cc1N(CC(O)CN(CC(C)C)CC(C)C)S(=O)(=O)c1ccc(C)cc1 (stereo unspecified)		23.1 µM (active)
Cc1ccccc1N/N=C/c1ccc(N2CCOCC2)cc1	-13.9% (inactive)	
O=[N+]([O-])c1ccc(N2CCN(c3ccc(F)cc3)CC2)cn1	-4.53% (inactive)	
COc1ccc(-c2nnc(NC(=O)CS(=O)(=O)c3ccc(Cl)cc3)o2)c(OC)c1	-0.822% (inactive)	
Cc1[nH]c2ccccc2c1/C=C(/C#N)C(=O)NC(C)C	-9.84% (inactive)	
O=C(NCCCN1CCOCC1)C1CCCN(S(=O)(=O)N2CCCCC2)C1 (stereo unspecified)	32.6% (inactive)	
COc1cccc(/C=N\NC(=O)C2=NNC(=O)C2C)c1O (stereo unspecified)		23.1 µM (active)
O=C(COc1ccc(S(=O)(=O)N2CCCCC2)cc1)NCc1ccccn1	-9.77% (inactive)	
CN1CCN(Cc2c(O)ccc3c2oc(=O)c2ccccc23)CC1		11.6 µM (active)
CCC(C)(C)NC(=O)C(c1ccccn1)N(C(=O)c1csnn1)c1ccccc1 (stereo unspecified)	-21.4% (inactive)	
COc1cc(Cl)c(C)cc1NC(=O)CSc1nnc(CN2CCCC2)o1	21.9% (inactive)	
O=C(NCCC1CCCCN1S(=O)(=O)c1ccc(F)cc1)C(=O)NC1CC1 (stereo unspecified)	-3.26% (inactive)	
Cc1ccc(C)c(NC(=O)C2CCCN2C(=O)OC(C)(C)C)c1 (stereo unspecified)	-7.65% (inactive)	
Cc1cc2nc(NC(=O)c3ccc(S(=O)(=O)N4CCOCC4)cc3)sc2cc1C	2.39% (inactive)	
CCc1nc2c(=O)[nH]cnc2o1	-5.21% (inactive)	
Cc1ccc(Cl)cc1NC(=O)CN1CCN(S(=O)(=O)N2CCOCC2)CC1	-11.5% (inactive)	
O=C(CSc1ncnc2scc(-c3ccccc3)c12)NCc1ccc2c(c1)OCO2	4.66% (inactive)	
O=[N+]([O-])c1ccc(C=Nc2ccc(Cl)cc2Cl)s1		13 µM (active)
Cc1nc(-c2ccccc2)sc1C(=O)/C=C/c1ccccc1		18.4 µM (active)

Structure (SMILES)	activity change, negative = growth inhibition	Potency
N#Cc1c(N)nc2c3c(sc(=N)c2c1N)NC(=O)CC3c1ccccc1Cl (stereo unspecified)		13 µM (active)
CCOc1ccc(Br)cc1S(=O)(=O)Nc1ccc(S(=O)(=O)Nc2cc(C)on2)cc1	-1.12% (inactive)	
O=S(=O)(/C=C/c1ccccc1)NCCc1ccccn1	1.82% (inactive)	
Cc1ccc(C2SCC(=O)N2c2ccccc2)cc1 (stereo unspecified)	8.15% (inactive)	
CC1CCCN(Cc2nc3c(c(=O)n(C)c(=O)n3C)n2CC(=O)c2ccccc2)C1 (stereo unspecified)		16.4 µM (active)
O=C(O)CSCc1nc2ccccc2s1	-6.51% (inactive)	
COc1ccc(C(=O)NC(=S)N2CCNC(=O)C2CC(=O)OC(C)C)cc1 (stereo unspecified)	10.8% (inactive)	
Cc1nnc(N/N=C/c2cccs2)[nH]c1=O	-4.48% (inactive)	
CC(OC(=O)c1ccc2ccccc2n1)C(=O)c1ccccc1 (stereo unspecified)	12.4% (inactive)	
Cc1ccc(C(=O)Nc2ccccc2C(=O)NC2CCCCC2)cc1S(=O)(=O)N1CCOCC1		18.4 µM (active)
CCOc1ccc(NC(=O)C2CC(=O)N=C(N)S2)cc1 (stereo unspecified)	-4.41% (inactive)	
CC1(C(=O)NCc2ccc(F)c(F)c2)Cc2c(-c3ccc4c(c3)OCO4)ccnc2O1 (stereo unspecified)		2.91 µM (active)
COc1ccc(S(=O)(=O)NCCc2cc3ccc(C)c(C)c3[nH]c2=O)cc1		8.2 µM (active) and 23.1 µM (active)
CC(C)(C)n1nnc(CCc2nnn(C(C)(C)C)n2)n1	-13.1% (inactive)	
O=C(COC(=O)Cc1ccc([N+](=O)[O-])cc1)NC1CCCCCC1	21.9% (inactive)	
COC(=O)CCSc1nccn1Cc1ccccc1	3.41% (inactive)	
O=C(O)c1ccc([N+](=O)[O-])cc1Sc1ccsc1	-9.07% (inactive)	
Cc1ccc(S(=O)(=O)N(C)C)cc1NC(=O)C1Cc2ccccc2CN1C(=O)c1ccco1 (stereo unspecified)	-0.334% (inactive)	
CCn1cc(S(=O)(=O)c2cccc(C)c2)c(=O)c2cc(F)c(N3CCN(C)CC3)cc21	6.93% (inactive)	
O=C(c1ccncc1)N1CCN(S(=O)(=O)c2cccc([N+](=O)[O-])c2)CC1	2.95% (inactive)	
CCC(CC)c1nnc(NC(=O)C2=COCCO2)s1	2.02% (inactive)	
CC1(C)CC(N(Cc2ccccc2)C(=O)Cc2ccccc2)CCO1 (stereo unspecified)	-15.1% (inactive)	

Structure (SMILES)	activity change, negative = growth inhibition	Potency
CC(C)C1C2=C(CC(C)(C)CC2=O)ON1c1ccccc1 (stereo unspecified)		11.2 µM (active)
CCOC(=O)/C(=C\c1ccc([N+](=O)[O-])cc1)C(=O)c1cc(C(C)=O)c(Nc2ccccc2)s1		0.731 µM (active)
Cc1cccc(Cn2c(=O)n(CCC(=O)NCCc3ccc(Cl)cc3)c(=O)c3sccc32)c1	-14.5% (inactive)	
COc1ccc(N/C=C(\C2OC(=O)c3ccccc32)[N+](=O)[O-])cc1 (stereo unspecified)		23.1 µM (active)
O=C(COC(=O)CN1C(=O)C2CCCCC2C1=O)Nc1ccc(F)c(F)c1F (stereo unspecified)	10.7% (inactive)	
CCNC(=O)Cn1nc(C)n2c(cc3c(OC)cccc32)c1=O	-15% (inactive)	
CC(C)CC(=O)N=C1SC2CS(=O)(=O)CC2N1CCc1ccccc1 (stereo unspecified)	-18.7% (inactive)	
Cc1ccccc1N1CC(C(=O)Nc2ccc(S(=O)(=O)N3CCCC3)cc2)CC1=O (stereo unspecified)	-26% (inactive)	
Nc1[nH]c(C(=O)c2ccccc2)c(-c2ccc(Br)cc2)c1C(=O)NC1CC1	-9.87% (inactive)	
CC1=CC=CC2=N/C(=N\S(=O)(=O)c3ccc(F)cc3F)c3ccccc3CN12	-23.1% (inactive)	
COc1ccc(CCNS(=O)(=O)c2ccc(F)cc2)cc1OC	-4.13% (inactive)	
c1ccc(-n2nnnc2N2CCOCC2)cc1	-13.8% (inactive)	
CCn1c(CSc2nncn2-c2ccc(OC)cc2)nc2cc(S(=O)(=O)N(C)C)ccc21	-12.7% (inactive)	
CC(=O)NC(=S)Nc1ccc(NC(=S)NC(=O)c2ccc([N+](=O)[O-])cc2)cc1	-11% (inactive)	
Cc1[nH]c2ccccc2c1-c1ccc(Cl)nn1	13.8% (inactive)	
CCc1c(Nc2ccccc2C)nc(N)[nH]c1=O	-8.5% (inactive)	
O=C(O)c1cc(S(=O)(=O)N2CCCCCC2)c(Cl)cc1Cl	-12.2% (inactive)	
COc1ccc(/C=N/Nc2nc3ccccc3o2)cc1OC	8.23% (inactive)	
Cn1c(=O)[nH]c(=O)c2c1[nH]c(=S)n2Cc1ccccc1	26.7% (inactive)	
CCCCNC(=O)N(O)C1N(/N=C/c2ccc(N(C)C)cc2)C(=S)SC1(C)C (stereo unspecified)	-11% (inactive)	
CCN(CCN(C)C)C(=O)c1ccc2nc(C)c(N(C)C(=O)CCc3ccccc3)n2c1	10.3% (inactive)	
COC(=O)C[C@@H]1C=C[C@@H](NS(=O)(=O)c2cccc(OC)c2)[C@@H](CO)O1	-2.53% (inactive)	
